Results with a measured potency or affinity are listed apart. Values without a mark were called inactive. No rule for the calls is given here.

A short description of the assay: HEK293 cell cytotoxicity, dose response, cytotoxicity control, plate reader, cherry-picked samples (AID 743446). Conditions: hits give low values; at 26 µM unless noted.
In the case of `Cc1ccc(C)c(S(=O)(=O)N(C(=O)c2ccncc2)c2ccc(OC(=O)c3ccncc3)cc2)c1`, the max activity was 13.7%. With `O=C(C[C@@H]1C[C@H]2c3cc(NC(=O)c4ccc5c(c4)OCO5)ccc3O[C@H]2[C@@H](CO)O1)NCc1ccc(Oc2ccccc2)cc1` the figure was -15.7% [at 0.05 µM]; with `COc1ccc(-c2cc(C(=O)Nc3cccc(O)c3)no2)cc1`, 75.5% [at 0.195 µM]. `O=C(Nc1nc2cc3c(cc2s1)OCO3)c1ccco1`: the max activity is 45.6% [at 0.05 µM]. As to `Cc1ccoc1C(=O)Nc1ccc2ccccc2c1`, the max activity was -16.8% [at 0.1 µM].

As to `CN1CCN(c2ccc(NC(=O)c3sc4ccccc4c3Cl)cc2)CC1`, the max activity is 17.1% [at 0.1 µM].

`COc1cc(C(=O)Nc2nc(-c3cccs3)cs2)cc(OC)c1OC`: the max activity is 53.9% [at 6 µM].

As to `CCS(=O)(=O)N1Cc2ccccc2CC1C(=O)Nc1nc2ccccc2s1` (centres undefined), the max activity was 11.4% [at 0.38 µM]. For `N#C[C@@H]1[C@H](c2ccc(C#Cc3cccc(F)c3)cc2)[C@@H](CO)N1C(=O)C1CC1`, the max activity was 10.4% [at 12 µM].

For `CNCc1ccccc1Sc1ccc(O)c(O)c1`, the max activity was -16.4%. On to `Fc1ccc(-n2nnc(-c3cnc4ccccc4c3)n2)cc1`, for which the max activity is 26.8% [at 1.6 µM]. As to `O=C(c1cc(-c2ccc(Cl)cc2Cl)on1)N1CCCC1`, the max activity is 9.97% [at 0.8 µM]. Turning to `Cc1ccc2nc(-c3ccc(NC(=O)C4CCCO4)cc3)[nH]c2c1` (centres undefined), the max activity was 41.8%. Take `O=C(C[C@H]1CC[C@H](NS(=O)(=O)c2cccc(F)c2)[C@@H](CO)O1)N1CCCCC1`: the max activity is 20.1% [at 0.05 µM]. `Cc1ccccc1C(=O)Nc1ccc2c(c1)OCCO2`: the max activity is -9.3% [at 0.05 µM]. For the compound `COc1ccc2nc(-c3ccccn3)ccc2c1`, the max activity is -37.6%. Consider `COc1cc(NC(=O)c2cccs2)c(C(=O)OCC(=O)c2cc(C)n(-c3ccccc3)c2C)cc1OC`, for which the max activity is 17.2%. With `CCCc1ccc(-c2ccc(F)c(N)c2)nc1`, the max activity is -20.7% [at 12 µM]. On to `CCC(=O)Nc1cc2nn(-c3ccc(OC)cc3)nc2cc1C`, for which the max activity was 0% [setting not given]. For the compound `C[C@H](CO)N1C[C@H](C)[C@H](CN(C)C(=O)Nc2cccc3ccccc23)OCCCC[C@H](C)Oc2ccc(NC(=O)c3ccccc3)cc2C1=O`, the max activity is 31.2% [at 12 µM]. For the compound `CCCOc1ccc(F)cc1-c1cc(C(=O)Nc2cc(OC)c(OC)c(OC)c2)[nH]n1`, the max activity is 9.95% [at 3 µM]. In the case of `c1ccc(-n2ncc3c(N4CCCCC4)ncnc32)cc1`, the max activity is -13.3% [at 3 µM]. For the compound `O=C(O)c1cccc(Nc2ccnc(Nc3cccc(C(=O)O)c3)n2)c1`, the max activity was -12.2% [at 0.05 µM].

Regarding `CCn1c(C)cc(C(=O)CN2C(=O)c3ccccc3S2(=O)=O)c1C`, the max activity is -18.9% [at 6 µM]. With `COc1ccc2oc(-c3ccccc3)cc(=O)c2c1`, the max activity is -14.7% [at 12 µM].

`O=C(O)c1cccc(-c2nc3ccccc3[nH]2)c1`: the max activity is -25.9% [at 0.38 µM]. For `CC(C)c1ccc(NC(=O)N2CCN(S(=O)(=O)c3ccccc3)CC2)cc1`, the max activity was 17.9% [at 0.38 µM]. Take `Cc1ccc(Nc2nc(-c3ccccc3)cs2)nc1`: the max activity was -17.9% [at 0.05 µM].

In the case of `O=C(O)c1cccc(N/N=C/c2cccs2)c1`, the max activity is 58.2% [at 6 µM]. To `Cc1c(NC(=O)c2ccc(-c3ccccc3)cc2)cccc1C(=O)O` belongs 41.3%; to `CC(C)CCNC(=O)C(c1ccc(O)cc1)N(Cc1cccs1)C(=O)C1COc2ccccc2O1` (centres undefined), -16.3%; to `Cc1ccsc1/C=N/Nc1cccc(C(=O)O)c1`, 25.6% [at 0.8 µM]. For the compound `C[C@@H]1CN([C@@H](C)CO)C(=O)c2cc(NS(C)(=O)=O)ccc2O[C@@H](C)CCCCO[C@@H]1CN(C)Cc1ccc(C(F)(F)F)cc1`, the max activity is -12.9% [at 0.1 µM]. Consider `Cc1ccc(S(=O)(=O)N(C)C[C@H]2Oc3cc(Br)ccc3S(=O)(=O)N([C@H](C)CO)C[C@H]2C)cc1`, for which the max activity is 10.1% [at 1.6 µM]. To `Cc1ccc2nc(-c3ccc(Br)cc3)cn2c1` belongs 0% [setting not given]; to `O=C(NCc1ccc(F)cc1)c1cc(C2CCCCN2S(=O)(=O)c2cccs2)on1` (centres undefined), 15.1% [at 0.38 µM]. On to `COc1cccc(-c2ccc(C3[C@@H]4CN(C(=O)C5CC5)C[C@H]3N4)cc2)c1` (some centres undefined), for which the max activity is 15.1% [at 3 µM].

Consider `COc1ccc(-c2cc(C(=O)N3CCCC3)no2)cc1`, for which the max activity was 30.6% [at 0.195 µM]. With `O=C(NCCc1ccccc1)c1ccc2nccnc2c1` the figure was 9%.

The record behind these values is PubChem BioAssay AID743446 (Broad Institute, 2014).
